Screening results from PubChem.
SRC2 inh: inhibition of GAL4-SRC2 driven luciferase reporter, primary screen, SRC2 inhibitor project, cell-based, luminescence; Nuclear receptor coactivator 2 (Homo sapiens), Q15596; HEK293 GAL4-SRC2 luciferase reporter; inhibition, % at 9 µM; 370,000 tested, 0.17% active;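 active means inhibition above the mean inhibition of all tested compounds plus 3 SD, set per campaign, cut at about 52% in these data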;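 further: 0% = DMSO treated cells and 100% = cells given Gossypol at 36 µM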
LRH-1 inv ag: LRH-1 (NR5A2) inverse agonists, primary screen, cell-based, luminescence, HEK293T, StAR-luciferase reporter | 360,000 tested, 0.13% active | LRH-1 transfected, 24 h | AID 602396, 2012 | inhibition, % at 3.6 µM;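 active means inhibition above the mean inhibition of all tested compounds plus 3 SD, cut at about 73% in these data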;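 further: 0% = DMSO wells and 100% = reporter-only cells lacking LRH-1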
SRC3 inh: SRC3 coactivator transcriptional activity inhibitors, primary screen, cell-based, luminescence; Nuclear receptor coactivator 3 (Homo sapiens), Q9Y6Q9; HEK293 GAL4-SRC3 luciferase reporter; inhibition, % at 3.6 µM; 360,000 tested, 0.17% active; AID 588352, 2011;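 active means inhibition above a per-campaign cutoff, the mean of all compounds plus 3 SD, cut at about 60% in these data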;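 further: 0% = DMSO-treated cells and 100% = gossypol-treated cells at 36 µM; higher means less SRC3-driven luciferase light from the GAL4 reporter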
Target sequence (Q9Y6Q9 whole entry, looked up, the tested form may be a part): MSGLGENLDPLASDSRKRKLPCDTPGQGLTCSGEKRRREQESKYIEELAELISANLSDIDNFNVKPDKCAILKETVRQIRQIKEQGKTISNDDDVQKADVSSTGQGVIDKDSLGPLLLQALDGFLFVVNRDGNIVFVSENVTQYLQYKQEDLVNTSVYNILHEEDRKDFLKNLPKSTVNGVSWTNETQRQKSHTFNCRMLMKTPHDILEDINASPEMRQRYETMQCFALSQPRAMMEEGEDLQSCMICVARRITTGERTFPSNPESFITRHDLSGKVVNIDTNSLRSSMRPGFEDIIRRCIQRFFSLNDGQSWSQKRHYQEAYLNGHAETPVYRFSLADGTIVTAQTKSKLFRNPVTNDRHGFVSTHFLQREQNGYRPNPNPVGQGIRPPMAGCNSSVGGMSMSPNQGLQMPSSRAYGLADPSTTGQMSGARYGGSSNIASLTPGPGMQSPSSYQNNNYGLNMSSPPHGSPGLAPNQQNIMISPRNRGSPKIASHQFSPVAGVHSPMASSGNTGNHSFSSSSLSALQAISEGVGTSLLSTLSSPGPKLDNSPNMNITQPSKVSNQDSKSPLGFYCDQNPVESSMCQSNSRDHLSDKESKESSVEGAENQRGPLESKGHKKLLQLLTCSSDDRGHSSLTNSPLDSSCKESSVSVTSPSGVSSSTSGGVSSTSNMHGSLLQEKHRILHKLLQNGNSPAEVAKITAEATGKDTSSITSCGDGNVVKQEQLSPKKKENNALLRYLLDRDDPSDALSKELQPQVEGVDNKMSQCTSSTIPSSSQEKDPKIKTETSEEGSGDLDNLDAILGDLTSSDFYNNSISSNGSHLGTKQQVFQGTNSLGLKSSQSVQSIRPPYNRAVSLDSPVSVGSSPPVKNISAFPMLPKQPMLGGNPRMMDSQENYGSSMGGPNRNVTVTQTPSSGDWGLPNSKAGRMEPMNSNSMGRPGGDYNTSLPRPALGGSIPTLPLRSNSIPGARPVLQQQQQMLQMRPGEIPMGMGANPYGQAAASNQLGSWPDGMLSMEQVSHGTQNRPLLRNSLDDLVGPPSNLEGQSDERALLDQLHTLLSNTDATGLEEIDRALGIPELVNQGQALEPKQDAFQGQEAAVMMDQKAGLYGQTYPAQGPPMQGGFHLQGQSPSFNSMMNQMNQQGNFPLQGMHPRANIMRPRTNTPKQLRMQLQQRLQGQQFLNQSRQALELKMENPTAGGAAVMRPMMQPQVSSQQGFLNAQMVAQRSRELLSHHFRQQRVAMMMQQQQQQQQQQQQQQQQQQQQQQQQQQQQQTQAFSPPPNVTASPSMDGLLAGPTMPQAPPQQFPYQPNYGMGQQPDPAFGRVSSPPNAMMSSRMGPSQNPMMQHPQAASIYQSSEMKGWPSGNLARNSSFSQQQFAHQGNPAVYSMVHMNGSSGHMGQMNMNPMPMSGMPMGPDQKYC
SRC1 inh: SRC1 coactivator transcriptional activity inhibitors, primary screen, cell-based, luminescence; Nuclear receptor coactivator 1 (Homo sapiens), Q15788; HEK293 GAL4-SRC1 luciferase reporter; inhibition, % at 3.6 µM; 360,000 tested, 0.12% active; AID 588354, 2011;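 active means inhibition above the campaign mean plus 3 SD, with each screening campaign given its own cutoff, cut at about 60% in these data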;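 further: 0% = DMSO treated cells and 100% = gossypol at 36 µM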
Gli-Sufu block: Gli-Sufu pathway antagonists, primary screen, luciferase luminescence, Sufu-KO-LIGHT cells, uHTS. Sufu-KO-LIGHT fibroblasts, Gli luciferase reporter luminescence. inhibition, % at 5 µM. 340,000 tested, 0.74% active. AID 588413, 2011;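 active means inhibition above about 55%, limit read from the data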;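 further: 0% = DMSO-treated cells and 100% = wells with medium but no cells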
Shn3 3UTR inh: reduction of Shn3 3'UTR firefly luciferase signal, primary screen, Schnurri-3 inhibitor project, cell-based, Clone20 osteoblasts, set 2. AID 588674, 2011. 360,000 tested, 0.52% active. Clone20 osteoblast Shn3 3'UTR firefly luciferase, 24 h. inhibition, % at 12.5 µM;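 active means mean inhibition of at least 75% with every replicate also reaching 75%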;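 further: 0% = median of neutral control wells and 100% = pilot-screen positive control compound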
Gli-Sufu confirm: Gli-SUFU pathway antagonists, confirmation, single concentration, luciferase luminescence, Sufu-KO-LIGHT cells; Gli luciferase reporter; AID 602428, 2012; 2,500 tested, 40% active; shares compounds with Gli-Sufu block; inhibition, % at 5 µM;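 active means mean inhibition at 5 µM reaching about 45%, limit read from the data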;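 further: plate controls were DMSO-treated cells for no effect and wells lacking cells for full effect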
SufuKO cytotox: cytotoxicity in Sufu-KO-LIGHT cells, confirmation, cytotoxicity control for Gli-SUFU antagonist project, cell-based, ATP luminescence, single concentration; AID 651994, 2013; shares compounds with Gli-Sufu block; cytotoxicity, % at 5 µM; 2,500 tested, 32% active;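 active means mean cytotoxicity at 5 µM above about 25%, limit read from the data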;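 further: cells exposed to compound overnight for roughly 16 to 18 hours; plate controls were DMSO wells with cells for no effect and medium without cells for full effect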
Wnt3a counter: Wnt3a reporter signal inhibition, confirmation, counter-screen for Gli-SUFU antagonist project, Wnt-LIGHT cells, luminescence, single concentration; shares compounds with Gli-Sufu block; Wnt3a-driven luciferase reporter; inhibition, % at 6.25 µM; 2,500 tested, 20% active;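 active means mean inhibition above about 25%, limit read from the data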
Numbers without * were called inactive; ? = inconclusive; . = no result given. In the library only some 1.1% were active in any assay of this set; here they are far more common.

SMILES | SRC2 inh | LRH-1 inv ag | SRC3 inh | SRC1 inh | Gli-Sufu block | Shn3 3UTR inh | Gli-Sufu confirm | SufuKO cytotox | Wnt3a counter
CC(C)C[C@H]1COc2cc(Br)ccc2S(=O)(=O)N1Cc1cn(CCC2OCCCO2)nn1 | 12 | . | . | . | . | . | . | . | .
CCN(CC)S(=O)(=O)c1ccc(S(=O)(=O)N2CCCC(C(=O)NC3CC3)C2)cc1 (stereo unspecified) | 15 | 11 | -2 | -2 | 60* | ? | 46* | 11 | 9
N/C(=N/O)c1ccccc1N1CCC(Cc2ccccc2)CC1 | 21 | -3 | 27 | 7 | 78* | 24 | 74* | 36* | -25
COc1ccc(Nc2ncc(C(=O)N3CCN(Cc4ccccc4)CC3)c3ccccc23)cc1 | -23 | -4 | 18 | 15 | 99* | 10 | 29 | 6 | -90
O=S(=O)(NCc1cn2ccccc2n1)c1cc(F)ccc1F | 18 | -21 | 13 | 10 | 62* | -1 | 26 | 8 | -14
Cc1csc(=Nc2cccnc2)n1Cc1ccco1 | 5 | 4 | 12 | -10 | 55* | 5 | 4 | 0 | -22
CC(C)NCC(O)COC1CCC(C(C)(C)C)CC1 (stereo unspecified) | -10 | 12 | 27 | 19 | 70* | -24 | 15 | 6 | -27
C[C@H]1COc2cccc(N3CCCC3)c2S(=O)(=O)N1C | -26 | . | . | . | . | . | . | . | .
O=C(Nc1nc(-c2cc3ccccc3o2)cs1)c1ccc(S(=O)(=O)N2CCCC2)cc1 | 10 | 13 | 5 | 12 | 50 | 77 | 59* | 30* | -11
O=S(=O)(c1ccc2c(c1)nc(COc1ccc(Cl)cc1)n2CC1CCCO1)N1CCOCC1 (stereo unspecified) | -28 | 6 | 7 | -11 | 60* | 19 | 45* | 9 | 33*
CCC(C)N(C(=O)CSc1nc(C)c(C)c(C)c1C#N)C1CCS(=O)(=O)C1 (stereo unspecified) | 0 | 28 | 26 | 13 | 54 | 6 | 11 | 7 | -23
Nc1ccc(Cn2ccc3c4c(N)nc(N)nc4ccc32)cc1 | -7 | 32 | 42 | 56 | 61* | 75 | 58* | 17 | 41*
CCn1c(SCC(=O)N/N=C/c2ccc(OC)c(OC)c2)nc2ccccc21 | -6 | -12 | -7 | 3 | 1 | 26 | . | . | .
CC1CN(S(=O)(=O)c2ccc(C(=O)Nc3nc(-c4cc5ccccc5o4)cs3)cc2)CC(C)O1 (stereo unspecified) | 19 | 7 | -1 | -1 | 75* | 87* | 79* | 24 | 30*
CC(C)N(Cc1cn(Cc2ccccc2)nn1)S(=O)(=O)c1ccc(F)cc1Br | 18 | . | . | . | . | . | . | . | .
C=CCN1[C@H](Cc2ccccc2)COc2cccc(N3CCCC3)c2S1(=O)=O | -5 | . | . | . | . | . | . | . | .
